IL1B secr inh = inhibitors of inflammasome signaling (IL-1 beta secretion); THP-1 LPS/ATP IL-1B secretion, AlphaLISA, 16 h; hits give low values; activity change, % at 57.5 µM; 360,000 compounds, 4.7% hits; AID 743279; in the data active = activity change below about -50%; inconclusive = mostly about -30% to -49%
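THP-1 cells pretreated 1 hr with compounds (up to 57.5 uM final), then stimulated with LPS (250 ng/mL final) plus ATP (1.25 mM final); secreted IL-1B measured by AlphaLISA after 16 hr, decreased signal indicating inhibition.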
HT1080NT lethal = kills 2HG-producing HT-1080-NT fibrosarcoma cells. HT-1080-NT fibrosarcoma viability, CellTiter-Glo ATP luminescence, 48 h. Potency, µM (highest dose often 46.1 µM), without a hit: at the top dose activity, negative = less viability, actives largely listed as cytotoxic. 360,000 compounds, 1.6% hits. AID 686970;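 note: NT is the 2HG producing partner of a matched IDH1 knockdown line; potency is the fitted concentration of half-maximal effect; 0% = DMSO-treated cells and -100% = media-only wells without cells; nearly all actives have a fitted effect of over 55% in size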
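HT-1080-NT fibrosarcoma cells (2HG-overproducing), 750 cells/well in RPMI with 5% FBS, dosed after 2 h and incubated 48 h at 37C. CellTiter-Glo luminescence normalized to DMSO and no-cell wells; concentration-response curves fitted and classed.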
HT1080 IDH1KD tx = kills HT-1080 cells with IDH1 knockdown; AID 686971; Potency, µM (top dose mostly 46.1 µM), inactives show top-dose activity, negative = toxicity, hits mostly cytotoxic; 360,000 compounds, 2% hits; HT-1080 IDH1 knockdown viability, ATP luminescence, 48 h;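 note: potency is the fitted concentration of half-maximal effect; 0% = DMSO wells and -100% = cell-free medium wells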
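HT-1080-IDH1KD cells (IDH1 knocked down), 750/well in RPMI with 5% FBS, treated with compound 48 h at 37 degrees C. Viability by CellTiter-Glo luminescence, normalised to DMSO and no-cell wells; concentration-response curves classed.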
DT40 TDP1 CPT = DT40-hTDP1 cell growth loss with CPT. chicken DT40 Tdp1-/-;hTDP1 cells + 20 nM CPT, ATP luminescence, 48 h. Potency, µM (top dose mostly 46.2 µM), without a hit: at the highest dose activity change, negative = growth inhibition, hits mostly inhibitors. 420,000 compounds, 12% hits. AID 686979; note: potency is the fitted concentration of half-maximal effect; nearly all actives have a fitted effect of over 55% in size
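Cell growth measured by CellTiter-Glo luminescence after a minimum 48 h, 37 C compound exposure with 20 nM CPT in Tdp1-knockout DT40 cells stably expressing hTDP1, seeded 400/well; qHTS titration format.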
TDP1 cell noCPT = qHTS for Inhibitors of human tyrosyl-DNA phosphodiesterase 1 (TDP1): qHTS in cells in absence of CPT; 420,000 compounds, 15% hits; DT40 Tdp1-/- hTDP1 cells, no CPT, ATP luminescence, 48 h; Potency, µM (highest dose often 46.2 µM), inactives show at the top dose activity change, negative = growth inhibition, usual class: inhibitors; AID 686978, 2013; note: potency is the fitted concentration of half-maximal effect; nearly all actives have a fitted effect of over 55% in size
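Stably hTDP1-transfected Tdp1-null chicken DT40 cells were treated with library compounds minus camptothecin and grown for at least 48 hr at 37 °C, after which cellular ATP was quantified by luminescence.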
* marks the source's active call; other numbers are inactive results; ? = inconclusive; . = not tested or not shown; [ ] = dose if it differs, or a comment. Most compounds without a hit are left out; they make up all but 19% or so of the library. Unless noted, calls come from the whole dose curve; as a rule, active = well fitted curve in the direction sought with a large enough effect; inconclusive = small, poorly fitted or top-dose-only effect, or another doubt; inactive = no such curve, though single readings can be large; an effect the other way counts as inactive or inconclusive. Unless noted, % is set by controls: 0 for no effect and ±100 for the full control effect.

SMILES | IL1B secr inh | HT1080NT lethal | HT1080 IDH1KD tx | DT40 TDP1 CPT | TDP1 cell noCPT
O=S(=O)(c1cccc(Br)c1)N1CCN(CCc2ccccc2)CC1 | -11 | -10% | -11% | ? | ?
COc1cc2cc(CN(CCc3ccccc3C)C(=S)NCCCN(C)C)c(=O)[nH]c2cc1OC | 0 | -17% | -28% | ? | 16µM*
CCN1CCN(c2ncc3c(n2)CCN(Cc2cc(Br)cs2)C3)CC1 | . | . | . | 18µM* | 21µM*
COc1cc(-c2noc(-c3ccc(NC4CCCC4)c([N+](=O)[O-])c3)n2)cc(OC)c1OC | . | . | . | -20% | -26%
O=C(CCNC(=O)C1CCN(S(=O)(=O)c2ccccc2)CC1)NCc1ccc(Cl)cc1 | 8 | 4% | -1% | -27% | ?
O=C(O)Cn1nc(-c2ccccc2)cc1-c1ccccc1 | 17 | 15% | 10% | 6% | 8%
COc1ccc(S(=O)(=O)c2cn(CC(=O)Nc3cc(C)ccc3C)c3ccccc3c2=O)cc1 | . | . | . | 20% | -2%
COC(=O)c1cc(CNC(=O)c2ccccn2)cc(NC(=O)c2ccccc2OC)c1 | . | . | . | -8%[9.04 µM] | ?
CCC1C(=O)n2nc(-c3ccccc3)cc2N=C1C (stereo unspecified) | 25 | -11% | -5% | 8.2µM* | 10µM*
O=S1(=O)C=C(SCc2cccc(Cl)c2)Nc2ccccc21 | -51* | 0% | 12% | ? | -27%
O=C(NCCc1ccccc1)C1CCCN1C(=O)Nc1ccccc1 (stereo unspecified) | 1 | 14% | 10% | 7% | 2%
O=C(c1ccccc1)N(Cc1ccc(F)cc1)Cc1nc2ccccc2c(=O)[nH]1 | 21 | 7.1µM* | 6.3µM* | ? | -27%
COc1cccc(CNC(=O)c2cnc3sc(N4CCCC4)nn3c2=O)c1OC | . | . | . | 3% | -15%
Cc1ccc2nc(N3CCN(c4ccccc4F)CC3)c3nnnn3c2c1 | . | . | . | 2% | -1%
OCCN1CCN(Cc2ccc3c(c2)CN(Cc2cnc(-c4ccccc4)s2)CCO3)CC1 | . | . | . | 5% | -22%
CC(=O)NC1=CC(=O)c2nonc2C1=O | . | . | . | 0.079µM* | ?
O=C(COC(=O)c1cc(S(=O)(=O)NCc2ccccc2)ccc1O)c1cc2ccccc2o1 | 39 | 10% | 0% | -16% | -19%
COc1cccc(NC(=S)NC2CC3CCCC(C2)N3CC(C)C)c1 (stereo unspecified) | -16 | 12% | 1% | ? | 16µM*
Cc1c(NN=C(C#N)C#N)c(=O)n(-c2ccccc2)n1C | -61* | 3% | -2% | -85% | ?
Cc1cccc(C(=O)N2CCc3cc(CNS(=O)(=O)c4ccc(Cl)s4)ccc32)c1 | . | . | . | 23µM* | 23µM*
Cc1ccc(-n2ncc(C(=O)N3CCN(c4ncccn4)CC3)c2C2CCN(C(=O)OC(C)(C)C)CC2)cc1 | . | . | . | -7% | -7%
COc1cccc(C2CC(=O)Nc3cc4c(cc32)CCC4)c1 (stereo unspecified) | 63 | 23µM* | 26µM* | 4.1µM* | 2.6µM*
CCCOc1ccc(F)cc1-c1cc(C(=O)NCc2cc(OC)cc(OC)c2)[nH]n1 | -21 | -23% | -26% | 18µM* | ?
CCCC(C)C(=O)Nc1ncc(S(=O)(=O)c2ccc([N+](=O)[O-])cc2)s1 (stereo unspecified) | 53 | -8% | -14% | 15µM* | ?
